Holding throughout (experiment): DAPPL (digital affinity profiling via proximity ligation, sequencing); 10 mM Tris-HCl pH 7.5, 50 mM NaCl, 1 mM DTT, 4% glycerol, room temperature, 30 min; GST-TFs on glutathione beads, 16-mer random dsDNA library, 0.1% formaldehyde crosslink after washing; high values mean tight binding
Common to all, as to conditions: protein: recombinant; tags: N-terminal GST; dsDNA, one strand shown

One experiment addresses T1, FLI1 (Homo sapiens, UniProt Q01543 1-452).
T1 sequence: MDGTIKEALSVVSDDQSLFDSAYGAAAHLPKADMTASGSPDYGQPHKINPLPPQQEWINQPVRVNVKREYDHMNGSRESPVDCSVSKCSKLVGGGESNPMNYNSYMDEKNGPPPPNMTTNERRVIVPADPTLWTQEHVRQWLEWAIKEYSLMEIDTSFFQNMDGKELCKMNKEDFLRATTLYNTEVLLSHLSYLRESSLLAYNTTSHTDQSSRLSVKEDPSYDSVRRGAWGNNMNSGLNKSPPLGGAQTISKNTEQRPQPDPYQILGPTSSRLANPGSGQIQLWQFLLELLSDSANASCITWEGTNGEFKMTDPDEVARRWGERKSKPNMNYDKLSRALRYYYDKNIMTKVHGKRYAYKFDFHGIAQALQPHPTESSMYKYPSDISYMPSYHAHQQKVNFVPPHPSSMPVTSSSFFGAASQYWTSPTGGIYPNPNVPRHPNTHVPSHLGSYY
In outline: (§1)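 Binding signal is defined as a hexamer's read frequency for one factor over its frequency for the tag-only sample. To obtain reads, GST-fused human transcription factors were expressed in yeast, captured on glutathione beads, barcoded with DNA and pooled with that sample. Pools met 200 nmole of a 16-mer random double-stranded DNA library in Tris/NaCl/DTT/glycerol buffer for 30 min at room temperature before washing, 0.1% formaldehyde crosslinking, proximity ligation (BsaI/T4 ligase, 1 h, 37 °C), PCR and Illumina NextSeq500 sequencing.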

Another experiment concerns the target T2, ELK1 (Homo sapiens, UniProt P19419 1-428).
T2 sequence: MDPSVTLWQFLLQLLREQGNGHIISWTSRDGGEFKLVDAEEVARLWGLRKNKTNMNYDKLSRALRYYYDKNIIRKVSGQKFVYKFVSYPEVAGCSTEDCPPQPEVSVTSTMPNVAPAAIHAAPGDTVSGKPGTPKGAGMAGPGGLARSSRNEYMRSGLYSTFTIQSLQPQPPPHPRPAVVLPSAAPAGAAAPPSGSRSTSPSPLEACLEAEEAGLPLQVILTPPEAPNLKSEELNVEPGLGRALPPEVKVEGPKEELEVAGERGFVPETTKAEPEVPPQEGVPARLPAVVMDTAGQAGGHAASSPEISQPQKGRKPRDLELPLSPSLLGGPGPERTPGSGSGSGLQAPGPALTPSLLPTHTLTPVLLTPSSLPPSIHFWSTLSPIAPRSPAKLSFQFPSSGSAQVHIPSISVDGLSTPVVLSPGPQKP
In outline:
as §1

For the next experiment, the target named is T3, GABPA (Homo sapiens, UniProt Q06546 1-454).
T3 sequence: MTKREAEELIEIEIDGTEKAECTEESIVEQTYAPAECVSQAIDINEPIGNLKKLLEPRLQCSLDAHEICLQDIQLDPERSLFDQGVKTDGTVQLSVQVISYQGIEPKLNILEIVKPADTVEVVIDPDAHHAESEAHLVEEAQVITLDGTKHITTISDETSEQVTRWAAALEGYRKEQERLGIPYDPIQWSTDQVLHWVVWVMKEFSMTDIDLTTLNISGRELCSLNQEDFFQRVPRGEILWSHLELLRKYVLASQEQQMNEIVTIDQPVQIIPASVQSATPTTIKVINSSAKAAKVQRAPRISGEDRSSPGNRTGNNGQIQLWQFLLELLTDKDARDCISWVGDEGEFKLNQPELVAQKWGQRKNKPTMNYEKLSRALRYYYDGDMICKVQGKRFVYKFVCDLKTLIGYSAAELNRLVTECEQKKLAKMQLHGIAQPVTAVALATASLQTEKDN
In outline: as §1

A further experiment addresses T4, ERG (Homo sapiens, UniProt P11308 1-479).
T4 sequence: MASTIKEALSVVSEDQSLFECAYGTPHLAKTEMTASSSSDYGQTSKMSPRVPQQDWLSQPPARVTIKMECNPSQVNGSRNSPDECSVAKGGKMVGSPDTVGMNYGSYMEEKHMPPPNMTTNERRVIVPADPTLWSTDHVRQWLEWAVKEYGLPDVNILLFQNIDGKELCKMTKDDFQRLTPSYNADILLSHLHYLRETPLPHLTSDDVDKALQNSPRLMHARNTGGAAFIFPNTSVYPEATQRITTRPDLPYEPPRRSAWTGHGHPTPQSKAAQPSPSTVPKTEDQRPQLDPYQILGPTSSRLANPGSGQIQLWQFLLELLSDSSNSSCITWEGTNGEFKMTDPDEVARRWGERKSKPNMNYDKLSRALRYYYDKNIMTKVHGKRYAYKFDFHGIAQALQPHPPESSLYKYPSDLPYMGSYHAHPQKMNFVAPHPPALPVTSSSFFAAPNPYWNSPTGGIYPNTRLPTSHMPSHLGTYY
A digest of the protocol:
as §1

For a further experiment, the target named is ELF1 (Homo sapiens, UniProt P32519 1-619). A digest of the protocol: as §1
In the next experiment the target is T5, EHF (Homo sapiens, UniProt Q9NZC4 1-300).
T5 sequence: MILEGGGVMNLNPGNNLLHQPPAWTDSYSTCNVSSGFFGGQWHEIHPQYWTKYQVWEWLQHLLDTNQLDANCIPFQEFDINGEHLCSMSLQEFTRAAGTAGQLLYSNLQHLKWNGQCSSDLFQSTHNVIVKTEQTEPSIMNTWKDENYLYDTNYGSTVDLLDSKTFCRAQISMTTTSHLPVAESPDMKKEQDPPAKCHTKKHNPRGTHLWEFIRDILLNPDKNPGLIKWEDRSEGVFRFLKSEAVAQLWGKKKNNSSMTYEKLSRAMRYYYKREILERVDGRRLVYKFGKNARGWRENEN
In outline: as §1

Another experiment deals with SPI1 (Homo sapiens, UniProt P17947 1-270). A digest of the protocol:
as §1

Another experiment has as its target SPIB (Homo sapiens, UniProt Q01892 1-262). In outline: as §1
A further experiment has as its target T6, ELK3 (Homo sapiens, UniProt P41970 1-407).
T6 sequence: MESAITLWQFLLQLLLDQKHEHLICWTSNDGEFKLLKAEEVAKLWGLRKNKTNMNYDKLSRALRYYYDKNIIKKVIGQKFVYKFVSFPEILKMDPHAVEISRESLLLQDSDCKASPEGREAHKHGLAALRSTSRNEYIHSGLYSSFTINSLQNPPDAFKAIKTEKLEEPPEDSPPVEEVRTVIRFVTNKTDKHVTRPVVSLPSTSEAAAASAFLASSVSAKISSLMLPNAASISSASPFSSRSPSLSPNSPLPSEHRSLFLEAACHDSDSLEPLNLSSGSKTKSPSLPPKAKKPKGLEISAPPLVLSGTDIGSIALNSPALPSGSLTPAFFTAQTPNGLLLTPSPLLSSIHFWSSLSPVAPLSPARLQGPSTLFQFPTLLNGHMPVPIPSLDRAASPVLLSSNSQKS
A digest of the protocol: as §1

SPIB, sequence (Q01892 whole entry): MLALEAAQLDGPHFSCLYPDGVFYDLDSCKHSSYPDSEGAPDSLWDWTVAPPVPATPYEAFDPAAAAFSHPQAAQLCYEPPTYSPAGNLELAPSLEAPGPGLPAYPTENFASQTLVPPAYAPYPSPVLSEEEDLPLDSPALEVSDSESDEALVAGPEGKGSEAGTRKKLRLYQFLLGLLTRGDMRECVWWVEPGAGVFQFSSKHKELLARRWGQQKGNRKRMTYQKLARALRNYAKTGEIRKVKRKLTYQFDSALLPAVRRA
ELF1, sequence (P32519 whole entry): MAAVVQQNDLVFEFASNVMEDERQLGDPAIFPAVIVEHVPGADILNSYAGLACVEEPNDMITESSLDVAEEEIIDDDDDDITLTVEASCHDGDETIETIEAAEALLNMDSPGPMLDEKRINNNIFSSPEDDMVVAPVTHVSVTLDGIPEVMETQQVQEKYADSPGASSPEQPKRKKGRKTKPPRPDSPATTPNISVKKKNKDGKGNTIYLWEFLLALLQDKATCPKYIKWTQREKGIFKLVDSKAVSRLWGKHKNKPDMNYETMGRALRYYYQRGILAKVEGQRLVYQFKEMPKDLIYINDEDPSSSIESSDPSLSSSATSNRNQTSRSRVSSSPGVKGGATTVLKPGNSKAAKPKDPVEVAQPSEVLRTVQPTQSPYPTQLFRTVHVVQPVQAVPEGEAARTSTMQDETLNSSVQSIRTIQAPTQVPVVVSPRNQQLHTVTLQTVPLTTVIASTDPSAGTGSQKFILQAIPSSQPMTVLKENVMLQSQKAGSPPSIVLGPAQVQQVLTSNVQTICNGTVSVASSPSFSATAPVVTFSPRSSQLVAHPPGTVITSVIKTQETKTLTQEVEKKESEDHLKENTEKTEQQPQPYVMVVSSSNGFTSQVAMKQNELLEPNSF

TAGTAC: the binding signal with FLI1 is 1.11 fold enrichment (6-mer frequency, TF over GST control); with ELK1, 1.13 fold enrichment (6-mer frequency, TF over GST control); with GABPA, 1.22 fold enrichment (6-mer frequency, TF over GST control); in the experiment with ERG, 1.24 fold enrichment (6-mer frequency, TF over GST control); in the experiment with ELF1, 1.16 fold enrichment (6-mer frequency, TF over GST control); with EHF, 1.08 fold enrichment (6-mer frequency, TF over GST control). The binding signal with SPI1 is 1.07 fold enrichment (6-mer frequency, TF over GST control); with SPIB, 1.06 fold enrichment (6-mer frequency, TF over GST control); in the experiment with ELK3, 1.12 fold enrichment (6-mer frequency, TF over GST control).

Take CTTGGT: the binding signal with FLI1 is 1.63 fold enrichment (6-mer frequency, TF over GST control); with ELK1 it was 1.44 fold enrichment (6-mer frequency, TF over GST control); in the experiment with GABPA it was 1.55 fold enrichment (6-mer frequency, TF over GST control); with ERG it was 1.42 fold enrichment (6-mer frequency, TF over GST control); with ELF1, 1.46 fold enrichment (6-mer frequency, TF over GST control); with EHF, 1.53 fold enrichment (6-mer frequency, TF over GST control). The binding signal with SPI1 was 1.4 fold enrichment (6-mer frequency, TF over GST control); with SPIB, 1.57 fold enrichment (6-mer frequency, TF over GST control); with ELK3 it was 1.66 fold enrichment (6-mer frequency, TF over GST control).

CTCTAT: the binding signal with FLI1 is 1.09 fold enrichment (6-mer frequency, TF over GST control); with ELK1, 1.22 fold enrichment (6-mer frequency, TF over GST control); with GABPA it was 1.2 fold enrichment (6-mer frequency, TF over GST control); with ERG it was 1.17 fold enrichment (6-mer frequency, TF over GST control); with ELF1 it was 1.22 fold enrichment (6-mer frequency, TF over GST control); with EHF, 1.09 fold enrichment (6-mer frequency, TF over GST control). The binding signal is 1.16 fold enrichment (6-mer frequency, TF over GST control) with SPI1; 1.17 fold enrichment (6-mer frequency, TF over GST control) with SPIB; 1.11 fold enrichment (6-mer frequency, TF over GST control) in the experiment with ELK3.

Turning to ATGCGC, the binding signal in the experiment with FLI1 is 1.15 fold enrichment (6-mer frequency, TF over GST control); with ELK1, 1.18 fold enrichment (6-mer frequency, TF over GST control); with GABPA, 1.18 fold enrichment (6-mer frequency, TF over GST control); in the experiment with ERG, 1.18 fold enrichment (6-mer frequency, TF over GST control); in the experiment with ELF1, 1.1 fold enrichment (6-mer frequency, TF over GST control); in the experiment with EHF it was 1.17 fold enrichment (6-mer frequency, TF over GST control). Also, the binding signal in the experiment with SPI1 is 1.11 fold enrichment (6-mer frequency, TF over GST control); in the experiment with SPIB, 1.21 fold enrichment (6-mer frequency, TF over GST control); with ELK3 it was 1.08 fold enrichment (6-mer frequency, TF over GST control).

Turning to CTCCTT, the binding signal with FLI1 is 1.92 fold enrichment (6-mer frequency, TF over GST control); with ELK1, 1.72 fold enrichment (6-mer frequency, TF over GST control); with GABPA it was 1.7 fold enrichment (6-mer frequency, TF over GST control); in the experiment with ERG it was 1.82 fold enrichment (6-mer frequency, TF over GST control); with ELF1 it was 1.94 fold enrichment (6-mer frequency, TF over GST control); with EHF, 1.64 fold enrichment (6-mer frequency, TF over GST control). The binding signal is 1.71 fold enrichment (6-mer frequency, TF over GST control) with SPI1; 1.82 fold enrichment (6-mer frequency, TF over GST control) with SPIB; 1.65 fold enrichment (6-mer frequency, TF over GST control) in the experiment with ELK3.

In the case of CTGAAT, the binding signal in the experiment with FLI1 was 1.23 fold enrichment (6-mer frequency, TF over GST control); in the experiment with ELK1, 1.37 fold enrichment (6-mer frequency, TF over GST control); with GABPA, 1.36 fold enrichment (6-mer frequency, TF over GST control); with ERG, 1.36 fold enrichment (6-mer frequency, TF over GST control); with ELF1 it was 1.31 fold enrichment (6-mer frequency, TF over GST control); with EHF, 1.31 fold enrichment (6-mer frequency, TF over GST control). The binding signal in the experiment with SPI1 is 1.36 fold enrichment (6-mer frequency, TF over GST control); with SPIB, 1.26 fold enrichment (6-mer frequency, TF over GST control); in the experiment with ELK3 it was 1.23 fold enrichment (6-mer frequency, TF over GST control).

TCGCTC: the binding signal in the experiment with FLI1 was 1.25 fold enrichment (6-mer frequency, TF over GST control); with ELK1, 1.27 fold enrichment (6-mer frequency, TF over GST control); in the experiment with GABPA, 1.35 fold enrichment (6-mer frequency, TF over GST control); with ERG, 1.26 fold enrichment (6-mer frequency, TF over GST control); with ELF1, 1.29 fold enrichment (6-mer frequency, TF over GST control); in the experiment with EHF it was 1.19 fold enrichment (6-mer frequency, TF over GST control). Also, the binding signal is 1.29 fold enrichment (6-mer frequency, TF over GST control) with SPI1; 1.27 fold enrichment (6-mer frequency, TF over GST control) in the experiment with SPIB; 1.37 fold enrichment (6-mer frequency, TF over GST control) with ELK3.

In the case of AATCTG, the binding signal in the experiment with FLI1 is 1.48 fold enrichment (6-mer frequency, TF over GST control); with ELK1 it was 1.33 fold enrichment (6-mer frequency, TF over GST control); with GABPA, 1.49 fold enrichment (6-mer frequency, TF over GST control); with ERG it was 1.46 fold enrichment (6-mer frequency, TF over GST control); with ELF1, 1.48 fold enrichment (6-mer frequency, TF over GST control); with EHF, 1.31 fold enrichment (6-mer frequency, TF over GST control). Moreover, the binding signal was 1.42 fold enrichment (6-mer frequency, TF over GST control) in the experiment with SPI1; 1.51 fold enrichment (6-mer frequency, TF over GST control) with SPIB; 1.34 fold enrichment (6-mer frequency, TF over GST control) with ELK3.
